Measurements reported in PubChem BioAssay (NCATS).
Records with an inconclusive call do not appear. The source made the active and inactive calls. Calls follow the shape of the dose curve; as a rule, active = well fitted curve in either direction with a large enough effect (not every such curve was filed as active); inconclusive = small, poorly fitted or top-dose-only effect, or another doubt; inactive = flat fitted curve, though single readings scatter.

Assay: Stat Signaling Pathway (AID 446)
Conditions: ME-180 SIE beta-lactamase reporter, IL-6 stimulated, 5 h; at 7.69 µM (top of the series) unless noted
Method: NCGC Assay Overview: The IL-6/STAT signaling pathway was assayed in ME-180 cervical carcinoma cells by a beta-lactamase reporter gene controlled by a STAT Inducible Element (SIE). This reporter is induced by IL-6 at 40 pM AC50 and inhibited by the pan JAK inhibitor, 2-(1,1-Dimethylethyl)-9-fluoro-3,6-dihydro-7H-benz[h]-imidaz[4,5-f]isoquinolin-7-one, at approximately 10 nM AC50. Plated cells were incubated overnight and on the following day, stimulated with 40 pM IL-6 for 5 hrs. The assay was screened at the AC50 of IL-6 activation to identify both inhibitors and activators of IL-6/STAT signaling.
NCGC Assay Protocol Summary: Cells were trypsinized, washed in assay medium (AM, OPTI MEM with 0.5% fetal bovine serum, 0.1 mM nonessential amino acids, 1 mM sodium pyruvate, 10mM HEPES pH 7.3, 100U/ml penicillin, and 100 ug/ml streptomycin) and suspended at 6 x 10e5/ml in AM. Approximately […] cells in 5 uL/well was dispensed into 1536 well plates and the cells were incubated overnight at 37 C. 23 nL of compound were delivered by a pin tool and 1 uL of IL-6 (40 pM final concentration in AM) was added. After centrifugation at 1000 rpm for less than a minute, plates were incubated at 37C for 5 hrs. One uL of detector mix (LiveBLAzerTM, Invitrogen) was added, the plates incubated at room temperature for 2.5 hrs, and fluorescence intensity at 460 and 530 nm emission was measured at 405 nm excitation by an Envision (Perkin Elmer) or Safire II (Tecan). Data were normalized by GeneData to the controls for AC90 stimulation (300 pM IL-6) and to AC90 inhibition (125 nM Jak inhibitor, 40 pM IL-6 in AM).
% is scaled to controls: 0 for no effect and ±100 for the full control effect.

activity, negative = inhibition, inactive:
COc1ccc2c(c1)[n+]([O-])c(/C(C)=N/NC(N)=S)c(C)[n+]2[O-] 0.294%
Cc1cc(C)c2nc3c(c([C@H](O)[C@@H]4CCCCN4)c2c1)CC/C3=C/c1ccc(Cl)cc1 1.11%
O=C(C[N+]1(c2ccccc2)CCOCC1)c1ccccc1 -5.59%
CC(=O)[C@H]1CC[C@@H]2[C@]1(C)CC=C1[C@]23C=C[C@]2(C[C@H](O)CC[C@@]12C)[C@H](C(=O)O)[C@@H]3C(=O)O 3.06%
CC1(CC(=O)O)O[C@H]2CCCCC[C@H]2O1 (stereo not given in full) (tested in a mixture with another compound) 5.55%
O=C(O)Cc1cc(Cl)ccc1O 20.2%
CCCCCCCCCCCCC/C=C\[C@H](O)[C@H](N)CO -6.68% [at 38 µM]
c1ccc(-c2nnn(CCN3CCCCC3)n2)cc1 1.18%
COc1nc(Cl)nc(Cl)c1Cl (tested in a mixture with another compound) 7.12%
CN(C)Cc1cc(C(C)(C)C)cc(CN(C)C)c1O -1.5%
C[C@H]1CCCC2(CC[N+](C)(CCC[N+](C)(C)C)CC2)C1 (stereo not given in full) 1.53%
NC(N)=NNC(=O)C(=O)O 2.14%
CC(C)[C@](N)(C(=O)O)c1ccccc1 29.8%
CN(C)C[C@H]1CCC[C@@H](CN(C)C)C1=O 3.25%
Cc1cc2cc3c(=O)[nH]c(=O)[nH]c3nc2cc1C -6.9%
N[C@@H]1C=CC=C(C(=O)O)C1 16.2% [at 38 µM]
CC1=NN(c2ccccc2)C(=O)[C@@H]1N=Nc1ccc(S(N)(=O)=O)cc1 -4.22%
Oc1ccccc1CNCc1ccccc1O -8.46%
CC(=NC1CCCCC1)c1ccccc1O 11%
O=C(O)C[C@H](NC(=O)CP(=O)(O)O)C(=O)O.[NH-][C@@H]1CCCC[C@@H]1[NH-].[Pt] -12%
N#Cc1c(NC(=O)CCC(=O)O)ccc2ccccc12 4.61%
O=C1[C@@H]2[C@@H](C(=O)N1c1ccc(OCc3ccccc3)cc1)[C@@H]1c3ccccc3[C@@H]2[n+]2ccccc21 4.93%
CC(C)c1ccc(O)c(O)c(=O)c1 (tested in a mixture with another compound) 4.84%
COc1ccc(-n2c(=O)c(C)nc3cnc(Nc4cccc(OC)c4)nc32)cc1 -24.1%
CC[N+](C)(CC)CCN1C(=O)c2ccccc2S1(=O)=O -3.07%
CC(=O)[C@]1(O)CC[C@@H]2[C@H]3C[C@@H](C)C4=CC(=O)CC[C@@]4(C)[C@H]3[C@@H](O)C[C@]21C -9.62%
COCCn1c(=O)c(CCc2ccccc2)nc2cnc(Oc3cccc(Cl)c3)nc21 -17.3%
Nc1ccn([C@@H]2O[C@H](COC(=O)C34CC5CC(CC(C5)C3)C4)[C@@H](O)[C@@H]2O)c(=O)n1 -0.882%
Clc1ccc(Cl)c(Nc2ccnc(SCc3ccccc3)n2)c1 0.24%
c1ccc2c(c1)C(=Nc1ccc(N=C3c4ccccc4-c4ccccc43)cc1)c1ccccc1-2 4.55%
Clc1ccc2c(NCCNc3ccnc4cc(Cl)ccc34)ccnc2c1 9.24%
C(=N/Nc1ccccn1)/c1cccnc1 2.75%
CN(CCc1ccccn1)c1ccc2c(c1)C(=O)c1ccccc1-2 -7.39%
Cc1cc(O)c(C(C)C)cc1N=Cc1ccccc1O -2.05%
OCCCNc1ncnc2[nH]ncc12 -7.35%
CCOC(=O)Nc1nc(-c2ccccc2)c(C)s1 1.24%
CC1(C)[C@@H]2CC[C@@]1(CS(=O)(=O)Nc1ccccc1)C(=O)C2 -7%
FC(F)(F)c1cc(NC(=S)N2c3ccccc3-n3cccc3[C@H]2c2cccnc2)cc(C(F)(F)F)c1 -5.05%

Same assay, conditions: ME-180 SIE beta-lactamase reporter, IL-6 stimulated, 5 h; at 17.2 µM (top of the series)

activity, negative = inhibition, inactive:
CC(C)(C)c1ccc([C@@H](O)CCCN2CCC(C(O)(c3ccccc3)c3ccccc3)CC2)cc1 -5.86%

Same assay, conditions: ME-180 (cervical carcinoma) SIE beta-lactamase reporter, IL-6 stimulated, 5 h; at 38 µM (top of the series)

activity, negative = inhibition, inactive:
CC(C)(C)c1ccc([C@@H](O)CCCN2CCC(C(O)(c3ccccc3)c3ccccc3)CC2)cc1 9.55%
